Measured values as given in PubChem BioAssay AID624295 (Southern Research Specialized Biocontainment Screening …, 2012).
The source made the active and inactive calls. How the calls were made is not given here.

Assay: Vero 76 cell cytotoxicity, cytotoxicity control for VEEV inhibitor project, set 6 (AID 624295)

SMILES	outcome
CCN1CCN(Cc2nc3ccc([N+](=O)[O-])cc3c(=O)n2-c2ccccc2)CC1	inactive
NS(=O)(=O)c1ccc(-n2c(-c3ccccc3)nc3ccc(Br)cc3c2=O)cc1	inactive
O=c1c2cc([N+](=O)[O-])ccc2nc(CN2CCNCC2)n1-c1ccccc1	inactive
O=c1c2cc([N+](=O)[O-])ccc2nc(CN2CCCCC2)n1-c1ccccc1F	inactive
CCN1CCN(Cc2nc3cccc([N+](=O)[O-])c3c(=O)n2-c2ccccc2)CC1	inactive
CCN1CCN(Cc2nc3ccc(C(=O)N(C)C)cc3c(=O)n2-c2ccccc2)CC1	inactive
CCN1CCN(Cc2nc3ccc([N+](=O)[O-])cc3c(=O)n2-c2ccc(F)cc2)CC1	inactive
CCN1CCN(Cc2nc3ccc([N+](=O)[O-])cc3c(=O)[nH]2)CC1	inactive
CCN1CCN(Cc2nc3ccc(I)cc3c(=O)n2-c2ccccc2)CC1	inactive
O=c1c2cc([N+](=O)[O-])ccc2nc(CN2CCNCC2)n1-c1ccccc1F	inactive
CCN1CCN(Cc2nc3cc([N+](=O)[O-])ccc3c(=O)n2-c2ccccc2)CC1	inactive
CCN1CCN(Cc2nc3ccc([N+](=O)[O-])cc3c(=O)n2C(C)C)CC1	inactive
CCN1CCN(Cc2nc3ccc([N+](=O)[O-])cc3c(=O)n2-c2cccc(F)c2)CC1	inactive
CCN1CCN(Cc2nc3ccc(C(N)=O)cc3c(=O)n2-c2ccccc2)CC1	inactive
CN1CCN(Cc2nc3ccc([N+](=O)[O-])cc3c(=O)n2-c2ccccc2F)CC1	inactive
